Compound activity from PubChem.
Nrf2 inh: blocks Nrf2 signaling; A549 ARE-Fluc reporter, luciferase luminescence, 18-24 h; Potency, µM (highest dose often 46 µM), usual class: inhibitors; 360,000 tested, 2.1% active; also: nearly all actives have a fitted effect of over 60% in size
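Cells were seeded and rested 2 h, then exposed to compounds for 18-24 h. CellTiter-Fluor was read first as a viability measure. BugLite was added 15 min before the final luminescent read of ARE-luciferase activity in A549 cells.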
Nrf2 activator: activators of Nrf2 (ARE) signaling | AREc32 ARE-luciferase reporter (MCF7-derived line), luminescence, 24 h | Potency, µM (highest dose often 46.1 µM), most hits filed as activators | 410,000 tested, 0.31% active | AID 624171; also: nearly all actives have a fitted effect of over 65% in size
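Luminescent ARE reporter assay in AREc32_Fluc cells: overnight plating at 37 deg C, 24 hr compound incubation, Steady-Glo added, 30 min RT before reading.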
ELG1 repair inh: inhibitors of ELG1-dependent DNA repair in HEK293T cells; HEK293T ELG1-luciferase reporter, luminescence, 16 h; DNA damage induced by 5-fluorouridine; Potency, µM (top dose mostly 46.1 µM), usual class: inhibitors; 330,000 tested, 2.3% active; AID 504467; also: nearly all actives have a fitted effect of over 55% in size
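5-Fluorouridine DNA damage + compound/DMSO, 2,000 cells/well, 16 h, 37 °C/5% CO2. ONE-Glo, 30 min RT, luminescence. Readout = decrease in reporter signal.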
IDH1 R132H inh: blocks human mutant IDH1 R132H enzyme | IDH1-R132H enzyme, NADPH consumption, diaphorase/resazurin fluorescence | Potency, µM (doses to about 76.6 µM), most hits filed as inhibitors | 390,000 tested, 0.093% active | AID 602179; also: nearly all actives have a fitted effect of over 65% in size
Target sequence (O75874 whole entry R132H, stated change not applied): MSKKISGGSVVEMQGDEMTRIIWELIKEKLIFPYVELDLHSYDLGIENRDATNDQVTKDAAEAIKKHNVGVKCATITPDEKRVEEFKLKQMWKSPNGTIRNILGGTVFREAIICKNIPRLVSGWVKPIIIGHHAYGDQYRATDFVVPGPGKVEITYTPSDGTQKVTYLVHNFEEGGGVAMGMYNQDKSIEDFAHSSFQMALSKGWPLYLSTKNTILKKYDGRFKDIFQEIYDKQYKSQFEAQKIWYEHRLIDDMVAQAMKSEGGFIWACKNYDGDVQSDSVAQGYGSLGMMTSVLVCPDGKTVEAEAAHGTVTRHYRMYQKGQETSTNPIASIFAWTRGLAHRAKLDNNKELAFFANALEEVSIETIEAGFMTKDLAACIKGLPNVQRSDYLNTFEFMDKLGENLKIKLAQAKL
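IDH1-R132H (0.5 ug/mL) preincubated 30 min with compound, then NADPH (0.016 mM) and alpha-KG (2 mM) added; 80 min at RT, pH 7.5. Remaining NADPH coupled via diaphorase/resazurin to fluorescence (540/590 nm); concentration-response curves normalized to no-enzyme control.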
A549 tox: A549 cytotoxicity, counter-screen for Nrf2 inhibitors; 390,000 tested, 0.16% active; Potency, µM (titrated, usually from 46 µM), usual class: inhibitors; A549 ARE-Fluc cells, CellTiter-Fluor viability, 18-24 h; AID 504648
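A549 ARE_Fluc cells in 5% FBS OPTI-MEM were exposed to compounds in concentration-response for 18-24 h at 37 deg C. Viability was read by CellTiter-Fluor fluorescence (Ex 405/Em 525) after 30 min, before the luciferase read.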
A number is an active result; - = inactive; ? = inconclusive; . = no result given; ! = not active in a repeat; [ ] = dose if it differs, or a comment. Only some compounds are listed: those with a hit (about 3.8% of all), similar ones and a draw of the others. Calls follow the shape of the dose curve; as a rule, active = well fitted curve in the direction sought with a large enough effect; inconclusive = small, poorly fitted or top-dose-only effect, or another doubt; inactive = no such curve, though single readings can be large; an effect the other way counts as inactive or inconclusive.

SMILES | Nrf2 inh | Nrf2 activator | ELG1 repair inh | IDH1 R132H inh | A549 tox
CC(C)OC(=O)c1cccc2c1C(=O)c1ccccc1-2 | - | 11µM | ? | - | -
Cc1ccc(-n2c(-c3ccccc3)c[n+]3c2CCc2ccccc2-3)c(C)c1 | 4.11µM | - | ? | - | ?
CCN(CC)S(=O)(=O)c1ccc(C(O)=C(C#N)c2nc3ccccc3n2C)cc1 | 23µM | - | . | - | -
CCOc1ccc(NC(=O)Cn2nnc(-c3nc(-c4ccncc4)no3)c2N)cc1 | - | - | . | . | -
COc1cccc(CN(C)C(=O)c2cccc(S(=O)(=O)N3CCN(Cc4ccccc4)CC3)c2)c1OC | 10µM | - | - | - | -
CCc1cc2c(=O)c(-c3ccc4c(c3)OCCO4)c(C)oc2cc1OS(C)(=O)=O | 23.1µM | - | 23.1µM | - | ?
COc1cc2ccccc2cc1C(=O)NNC(=O)c1ccccc1O | . | . | 25.9µM | . | .
CC(=O)c1ccc(OCC(=O)Nc2cccc(S(=O)(=O)N3CCCC3)c2)cc1 | 16.4µM | - | - | - | -
Cc1c(NC(=O)c2cccc(-c3cc4ccccc4oc3=O)c2)cccc1-c1nc2ncccc2o1 | ? | - | 13µM | - | -
O=C(Nc1nc2cc(Cl)ccc2s1)C1CCCN(S(=O)(=O)c2cccc3cccnc23)C1 (stereo not drawn) | ? | - | 16.4µM | - | -
Cc1ccc(Cl)cc1N1CCN(C2(c3ccccc3)C(=O)c3ccccc3C2=O)CC1 | - | - | . | - | -
O=C(NN1C(=O)C2C(c3ccccc3)C=CC(c3ccccc3)C2C1=O)c1ccccc1 (stereo not drawn) | - | - | - | - | -
Cc1ccc(C)c(NS(=O)(=O)c2cc3c(cc2Cl)NC(=O)CO3)c1 | 23.1µM | - | . | - | ?
CC(=O)c1c(C)[nH]c(C(=O)OCC(=O)Nc2cc(S(=O)(=O)N3CCCC3)ccc2Cl)c1C | 20.6µM | - | 16.4µM | - | -
Cc1csc2nc(COC(=O)c3ccccc3NC(=O)COc3ccccc3F)cc(=O)n12 | . | - | . | - | -
COc1cc(OC)cc(-c2cc3nc(C)c(CCC(=O)NCc4ccc(Cl)cc4)c(C)n3n2)c1 | 10.3µM | - | . | - | -
COc1ccc(CCN=C(N)NS(=O)(=O)c2ccc(F)cc2)cc1 | ? | - | 18.3µM | - | -
COc1ccc(C2Nc3ccccc3C(=O)N2Cc2ccco2)cc1OC (stereo not drawn) | - | . | . | . | -
O=C(CN(c1cc(Cl)ccc1Cl)S(=O)(=O)c1ccccc1)N1CCOCC1 | - | - | - | - | -
COc1ccccc1NC(=O)CSc1nnc(NC(=O)Nc2ccc(C)cc2)s1 | . | - | . | - | ?
CN1CCC2(CC1)C1CN(C)CC=C1C(C#N)=C(N)C2(C#N)C#N (stereo not drawn) | - | - | - | - | 16µM!
Cc1ccc(S(=O)(=O)N2[C@@H](c3ccc(Br)cc3)C(C(=O)O)=CC[C@H]2c2ccc(Cl)c(Cl)c2)cc1 | 25.9µM | - | - | - | -
COc1ccccc1N1CCN(c2nc(C)nc3c2oc2ccccc23)CC1 | . | - | ? | - | -
COc1ccc(C2/C=C\CN(C(=O)c3ccccc3)C(C)C(=O)N2Cc2ccc(F)cc2)cc1 (stereo not drawn) | - | . | . | . | -
COc1cccc(CN(C)C(=O)Cc2c[nH]c3ccccc23)c1 | - | - | - | - | -
SMILES | Nrf2 inh | Nrf2 activator | ELG1 repair inh | IDH1 R132H inh | A549 tox
COc1ccccc1C(=O)NCCCNC(=O)c1cnccn1 | - | - | - | - | -
C1=C[C@H]2CCCN3CC[C@@H]([C@@H]2[C@]32CO2)[C@H]1CCOCc1ccccc1 | . | - | . | . | .
Cc1ccc(NC(=O)CSc2nc3ccccc3c3nc(CCn4c(C)nc5ccccc54)nn23)cc1F | . | - | . | - | -
COc1ccc(/C=C2\CC/C(=C\c3ccc(OC)c(OC)c3)C2=O)cc1OC | - | - | ? | - | -
COCCCNC(=S)N1CCN(c2nc(-c3ccccc3)cs2)CC1 | 12µM | - | ? | - | -
CC(=O)Nc1ccc(NC(=O)c2cc(-c3cc(C)cc(C)c3O)n[nH]2)cc1 | - | - | 23µM | - | -
O=C(Nc1nc(-c2cc(Cl)sc2Cl)cs1)c1ccccc1 | ? | 10µM | ? | - | ?
O=c1oc2ccc(Br)cc2cc1-c1nc2c(s1)CCc1ccccc1-2 | - | . | . | . | -
Cc1c(C(=O)Nc2cc(S(=O)(=O)N3CCOCC3)ccc2N2CCN(C)CC2)oc2ccccc12 | - | - | 16µM | - | ?
O=C(NNc1c([N+](=O)[O-])cc(C(F)(F)F)cc1[N+](=O)[O-])c1ccco1 | ? | - | 18.3µM | - | ?
COc1ccc(-c2nc(-c3ccccc3)c(-c3ccccc3)[nH]2)cc1Br | - | - | . | - | -
COc1ccc(Cl)cc1NC(=O)CN1C(=O)C(C)(C)c2cc(S(=O)(=O)N3CCCCC3)ccc21 | . | - | . | - | -
COc1ccccc1CCC(=O)OCc1csc(CC(=O)Nc2ccccc2C)n1 | - | - | - | - | -
CC(=O)Nc1cc(=O)c2cccnc2[nH]1 | - | - | . | - | -
Cc1cc(NC(=O)CSc2ncc(C(=O)Nc3ccccc3)c(=O)n2C)no1 | . | - | . | - | -
O=C1C=C(NC2=CC3OC(c4ccccc4)OCC3OC2=O)CCC1 (stereo not drawn) | - | ? | 13µM | - | ?
O=C(OCc1ccccc1)N1CCOCCOCCN(C(=O)OCc2ccccc2)CCOCCOCC1 | ? | - | 10µM | - | ?
Cc1ccc2nc(-c3cccc(SC4CCCCC4)c3)c(NCc3ccccc3)n2c1 | ? | - | 26µM | - | -
Cc1ccc(NC(=O)C2CCN(S(=O)(=O)c3cccs3)CC2)cc1C | 25.9µM | - | ? | - | -
CN(C)c1cc[n+](CC(=O)Nc2ccc(Cl)cc2)cc1 | 6.51µM | - | ? | - | -
S=C1SCN(Cc2ccccc2)CN1Cc1ccccc1 | - | ? | - | - | -
CCn1c(CN2CCCCC2)nc2cc(S(=O)(=O)N3CCCCC3)ccc21 | - | - | - | - | -
Cc1ccc(-n2ncc(C(=O)NCCCN3CCCCC3)c2C2CCN(C(=O)OC(C)(C)C)CC2)cc1 | - | - | . | - | -
Cc1ccccc1NC(=O)CSc1nc2nccnc2c(=O)n1CCc1c[nH]c2ccccc12 | - | - | . | - | -
O=S(=O)(Cc1noc(-c2ccccc2Cl)n1)c1ccccn1 | ? | - | ? | - | -
SMILES | Nrf2 inh | Nrf2 activator | ELG1 repair inh | IDH1 R132H inh | A549 tox
Cc1cc(Cl)ccc1NC(=O)CCC(=O)N/N=C/c1cc([N+](=O)[O-])ccc1O | - | - | 7.3µM | - | -
COc1ccc(Cl)cc1NC(=O)c1ncn(-c2ccccc2)n1 | ? | 8.9µM | . | - | -
Cc1ccc(CNC(=O)C2CCCN(S(=O)(=O)c3ccc4c(c3)oc(=O)n4C)C2)cc1 (stereo not drawn) | - | - | . | - | -
COc1cc(CC(=O)NCCCc2ccccc2)cc(OC)c1OC | - | - | - | - | -
O=C(Nc1ccc(Cl)c(S(=O)(=O)N2CCOCC2)c1)c1ccncc1 | - | - | ? | - | -
COC(=O)c1ccc(C[n+]2ccccc2)cc1 | - | - | - | - | -
CCOc1ccc(N=c2scc(-c3ccc(OC)cc3)n2CCO)cc1 | ? | - | 10.3µM | - | -
